# Out of some 5,500 compounds screened, about 2,000 (36%) were called active. Inconclusive results (about 18%) are left out. The list shows a part of the results. Unmarked numbers belong to inactive results. No stated cut-off is given here; in the data, active means normalized growth mostly below about 0.91 (no sharp cut-off); inconclusive means no clear call, values can overlap the other calls; inactive means mostly above about 0.92.
# Experiment: chemical genetic growth profiling, strain panel (AID 1159580);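 further: tested at 20 µM; growth read once vehicle control cultures reached saturation at 30 °C; 1 = growth at the plate median or of vehicle wells; lower values mean less growth of the strain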
# Details: S. cerevisiae deletion strains, growth OD
# [1] = locus YDL101C, strain DUN1, active compounds read low
# [2] = locus YHR030C, strain SLT2, active compounds read low
structure (smiles),measurement,setting,value
O=[N+]([O-])c1cc(Br)cnc1Sc1nnc(SCC2CC2)s1,normalized growth,"locus YAR019C, strain CDC15, active compounds read low",0.928
same,normalized growth,"locus YBL105C, strain PKC1, active compounds read low",0.96
same,normalized growth,"locus YBR135W, strain CKS1, active compounds read low",0.932
same,normalized growth,"locus YBR136W, strain MEC1, active compounds read low",0.959
same,normalized growth,"locus YBR160W, strain CDC28, active compounds read low",0.953
same,normalized growth,"locus YDL017W, strain CDC7, active compounds read low",0.961
same,normalized growth,"locus YDL028C, strain MPS1, active compounds read low",0.935
same,normalized growth,[1],0.965
same,normalized growth,"locus YDL108W, strain KIN28, active compounds read low",0.952
same,normalized growth,"locus YDL132W, strain cdc53, active compounds read low",0.936
same,normalized growth,"locus YDL214C, strain PRR2, active compounds read low",0.458 (active)
same,normalized growth,"locus YDR052C, strain DBF4, active compounds read low",0.964
same,normalized growth,"locus YDR054C, strain cdc34, active compounds read low",0.947
same,normalized growth,"locus YDR226W, strain ADK1, active compounds read low",0.927
same,normalized growth,"locus YDR477W, strain SNF1, active compounds read low",0.767
same,normalized growth,"locus YER123W, strain YCK3, active compounds read low",0.529 (active)
same,normalized growth,"locus YER133W, strain GLC7, active compounds read low",0.762
same,normalized growth,"locus YFL009W, strain cdc4, active compounds read low",0.93
same,normalized growth,"locus YFL029C, strain CAK1, active compounds read low",0.943
same,normalized growth,"locus YFR003C, strain YPI1, active compounds read low",0.962
same,normalized growth,"locus YFR019W, strain FAB1, active compounds read low",0.721 (active)
same,normalized growth,"locus YFR028C, strain CDC14, active compounds read low",0.943
same,normalized growth,"locus YGR040W, strain KSS1, active compounds read low",0.771
same,normalized growth,"locus YGR052W, strain FMP48, active compounds read low",0.7
same,normalized growth,"locus YGR092W, strain DBF2, active compounds read low",0.484 (active)
same,normalized growth,[2],0.197 (active)
same,normalized growth,"locus YHR079C, strain IRE1, active compounds read low",0.418 (active)
same,normalized growth,"locus YHR082C, strain KSP1, active compounds read low",0.707
same,normalized growth,"locus YHR205W, strain SCH9, active compounds read low",0.609
same,normalized growth,"locus YIL147C, strain SLN1, active compounds read low",0.952
same,normalized growth,"locus YJL095W, strain BCK1, active compounds read low",0.35 (active)
same,normalized growth,"locus YJL128C, strain PBS2, active compounds read low",0.948
same,normalized growth,"locus YJL157C, strain FAR1, active compounds read low",0.533 (active)
same,normalized growth,"locus YJR016C, strain ILV3, active compounds read low",0.944
same,normalized growth,"locus YJR066W, strain TOR1 (second series), active compounds read low",0.531 (active)
same,normalized growth,"locus YJR066W, strain TOR1, active compounds read low",0.621
same,normalized growth,"locus YKL048C, strain ELM1, active compounds read low",0.778 (active)
same,normalized growth,"locus YKL067W, strain YNK1, active compounds read low",0.39 (active)
same,normalized growth,"locus YKL101W, strain HSL1, active compounds read low",0.542 (active)
same,normalized growth,"locus YKL193C, strain SDS22, active compounds read low",0.935
same,normalized growth,"locus YKL203C, strain TOR2, active compounds read low",0.872
same,normalized growth,"locus YLR113W, strain HOG1, active compounds read low",0.554 (active)
same,normalized growth,"locus YLR133W, strain CKI1, active compounds read low",0.574 (active)
same,normalized growth,"locus YLR403W, strain SFP1, active compounds read low",0.754
same,normalized growth,"locus YML070W, strain DAK1, active compounds read low",0.465 (active)
same,normalized growth,"locus YMR001C, strain CDC5, active compounds read low",0.928
same,normalized growth,"locus YMR205C, strain PFK2 (second series), active compounds read low",0.387 (active)
same,normalized growth,"locus YMR277W, strain FCP1, active compounds read low",0.924
same,normalized growth,"locus YNL006W, strain LST8, active compounds read low",0.961
same,normalized growth,"locus YNL020C, strain ARK1, active compounds read low",0.418 (active)
same,normalized growth,"locus YNL161W, strain CBK1, active compounds read low",0.939
same,normalized growth,"locus YNL183C, strain NPR1, active compounds read low",0.351 (active)
same,normalized growth,"locus YNL207W, strain RIO2, active compounds read low",0.929
same,normalized growth,"locus YNL222W, strain SSU72, active compounds read low",0.944
same,normalized growth,"locus YNL307C, strain MCK1 (second series), active compounds read low",0.556 (active)
same,normalized growth,"locus YOL078W, strain AVO1, active compounds read low",0.927
same,normalized growth,"locus YOL136C, strain PFK27, active compounds read low",0.633 (active)
same,normalized growth,"locus YOR061W, strain CKA2, active compounds read low",0.174 (active)
same,normalized growth,"locus YOR119C, strain RIO1, active compounds read low",0.818
same,normalized growth,"locus YOR231W, strain MKK1, active compounds read low",0.333 (active)
same,normalized growth,"locus YOR329C, strain SCD5, active compounds read low",0.962
same,normalized growth,"locus YPL031C, strain PHO85, active compounds read low",0.55 (active)
same,normalized growth,"locus YPL153C, strain RAD53, active compounds read low",0.629 (active)
same,normalized growth,"locus YPL204W, strain HRR25, active compounds read low",0.751
same,normalized growth,"locus YPL209C, strain IPL1, active compounds read low",0.958
same,normalized growth,"locus YPL256C, strain CLN2, active compounds read low",0.515 (active)
same,normalized growth,"locus YPR025C, strain CCL1, active compounds read low",0.95
same,normalized growth,"locus YPR106W, strain ISR1, active compounds read low",0.978
same,normalized growth,"locus YPR111W, strain DBF20, active compounds read low",0.96
same,normalized growth,"strain NNK1, active compounds read low",0.969
same,normalized growth,"strain TSCII, active compounds read low",0.929
CC(C)(C)NS(=O)(=O)NC(C)(C)C,normalized growth,"locus YAL013W, strain DEP1, active compounds read low",0.995
same,normalized growth,"locus YBR229C, strain ROT2, active compounds read low",1
same,normalized growth,"locus YCL061C, strain MRC1, active compounds read low",1.03
same,normalized growth,[1],0.977
same,normalized growth,"locus YDR150W, strain NUM1, active compounds read low",0.88
same,normalized growth,"locus YEL061C, strain CIN8, active compounds read low",1.01
same,normalized growth,"locus YGR078C, strain PAC10, active compounds read low",0.999
same,normalized growth,[2],0.952
same,normalized growth,"locus YHR087W, strain rtc3, active compounds read low",0.964
same,normalized growth,"locus YJL187C, strain SWE1, active compounds read low",0.999
same,normalized growth,"locus YJR043C, strain POL32, active compounds read low",0.998
same,normalized growth,"locus YJR075W, strain HOC1, active compounds read low",1.02
same,normalized growth,"locus YKL190W, strain CNB1, active compounds read low",1
same,normalized growth,"locus YLR039C, strain RIC1, active compounds read low",1.02
same,normalized growth,"locus YLR058C, strain SHM2 (second series), active compounds read low",1
same,normalized growth,"locus YLR085C, strain ARP6, active compounds read low",0.999
same,normalized growth,"locus YLR262C, strain YPT6, active compounds read low",1.02
same,normalized growth,"locus YML094W, strain GIM5, active compounds read low",0.976
same,normalized growth,"locus YMR219W, strain ESC1, active compounds read low",0.995
same,normalized growth,"locus YMR263W, strain SAP30, active compounds read low",1.04
same,normalized growth,"locus YNL128W, strain TEP1, active compounds read low",0.997
same,normalized growth,"locus YNL153C, strain GIM3, active compounds read low",1.01
same,normalized growth,"locus YNL298W, strain CLA4 (second series), active compounds read low",0.973
same,normalized growth,"locus YNL322C, strain KRE1, active compounds read low",1
same,normalized growth,"locus YNR030W, strain Alg12, active compounds read low",1.01
same,normalized growth,"locus YOL006C, strain TOP1, active compounds read low",1.01
same,normalized growth,"locus YPL055C, strain LGE1, active compounds read low",0.921
same,normalized growth,"locus YPL241C, strain CIN2, active compounds read low",1.16 [resistant] (active)
same,normalized growth,"locus YPR135W, strain CTF4, active compounds read low",1.02

# Reference: PubChem BioAssay AID1159580 (chemical genetic matrix, 2015)
